High-throughput results: PubChem BioAssay, Sanford-Burnham Center for Chemical Genomics
TIM10 inh: TIM10 yeast growth inhibition; AID 463195; inhibition, % at 10 µM; 330,000 tested, 1.4% active; S. cerevisiae TIM10 strain growth, BacTiter-Glo luminescence, 24 h;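 active = inhibition of 40% or more at the single tested concentration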;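 note: wild-type TIM10 isogenic control strain grown at permissive 25 °C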
tim10-1 inh: tim10-1 yeast growth inhibition. S. cerevisiae tim10-1 ts strain growth, BacTiter-Glo, 24 h. AID 463190. inhibition, % at 20 µM. 330,000 tested, 2.2% active;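 active = inhibition of at least 40%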;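 note: mutant grown at 25 °C; 0% = DMSO wells with yeast and 100% = wells holding no yeast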
tim23-1 inh: inhibits growth of tim23-1 mutant yeast; S. cerevisiae tim23-1 growth, BacTiter-Glo luminescence, 24 h; inhibition, % at 20 µM; 330,000 tested, 1.3% active; AID 463212;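 active = growth inhibition of the mutant yeast at or above 50%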;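 note: temperature-sensitive mutant grown at 25 °C; plate controls were DMSO-treated mutant yeast for no effect and medium wells lacking yeast for full effect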
Mdm2-MdmX inh: human Mdm2/MdmX binding inhibition; O15151+Q00987; SaOS-2 split-luciferase Mdm2/MdmX complementation, luminescence; inhibition, % at 8 µM; 330,000 tested, 3% active; AID 485346;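 active = inhibition of at least 50% at 8 µM in the primary screen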
MPTP inh: permeability transition pore inhibition; AID 602449; isolated mouse mitochondria, Ca2+ swelling absorbance, 30 min; inhibition, % at 10 µM; 360,000 tested, 1.4% active;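 active = inhibition of 50% or more, scaled per plate between neutral and stimulator controls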;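 note: 0% = DMSO wells given calcium and 100% = 1 mM EGTA wells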
tim10-1 confirm: tim10-1 yeast growth inhibition, confirmed; shares compounds with tim10-1 inh; S. cerevisiae tim10-1 ts strain growth, BacTiter-Glo, 24 h; inhibition, % at 20 µM; 7,400 tested, 56% active;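 active = inhibition of yeast growth at or above a set limit in either of two repeat tests at 20 µM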;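 note: tim10-1 mutant grown at permissive 25 °C to find synthetic lethal compounds; 0% = DMSO yeast wells and 100% = medium wells without yeast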
Numbers without * were called inactive; / = not tested or not shown. The list is not random: actives were taken first. Their share in the collection is about 6.3%.

SMILES | TIM10 inh | tim10-1 inh | tim23-1 inh | Mdm2-MdmX inh | MPTP inh | tim10-1 confirm
CCn1c(=O)c(C(=O)NNC(=O)c2cccc(Cl)c2)c(O)c2ccccc21 | 4 | 46* | 11 | 23 | 5 | 51*
Nc1ccc2c(Cl)cc(Cl)cc2c1 | / | / | / | / | 1 | /
CSc1ccc(Cn2c(C)c(C(=O)NCCC#N)sc2=O)cc1 | / | / | / | / | -2 | /
CCOC(=O)C1CCN(c2ncnc3c2[nH]c2cccc(OC)c23)CC1 | 7 | 9 | 7 | 6 | -13 | /
COc1ccc(/C=N/NC(=O)Cn2nc([N+](=O)[O-])cc2C)c(OC)c1OC | -8 | -9 | 13 | 15 | -3 | /
COc1cccc(NC(=O)Nc2nnc(COCCO)s2)c1 | / | / | / | / | 0 | /
O=C(NCCCN1CCOCC1)c1ccc(Br)cc1 | -8 | -1 | -15 | -23 | 0 | /
S=C(c1ccc(N2CCCC2)c(Br)c1)N1CCCCC1 | 18 | 45* | 29 | -11 | 0 | 21
CN1CCC(=NNC(=O)CN(c2cccc([N+](=O)[O-])c2)S(=O)(=O)c2ccccc2)CC1 | 5 | 9 | 14 | 8 | -1 | /
Cc1cc(C(=O)COc2ccccc2[N+](=O)[O-])c(C)n1C1CC1 | 21 | 44* | 23 | -42 | 1 | 27
CCc1ccc(C(=O)NNc2cc(Cl)cc(Cl)c2)cc1 | 6 | -7 | 23 | 33 | 20 | /
CCCc1nc2ccccc2n1C(CCSC)C(=O)NC(C)(C)C (stereo unspecified) | / | / | / | / | 2 | /
Cn1cncc1C#Cc1ccc2c(=O)c3ccccc3oc2c1 | 14 | 12 | -7 | -29 | 2 | /
COc1ccc(-c2sc(NC(C)=O)nc2-c2ccccc2)cc1 | 35 | 28 | 33 | 20 | 19 | /
Cc1ccc(-c2cc(=O)[nH][nH]2)c(C)c1 | 30 | 44* | 25 | -11 | -1 | 24
CC(=O)CSc1nnc(-c2ccc(S(=O)(=O)N3CCC(C)CC3)cc2)o1 | 29 | 42* | 29 | 15 | -3 | 24
CCCCN1CN(S(=O)(=O)c2ccc(OC)cc2)c2nc3ccccc3nc21 | 22 | 46* | 42 | 1 | 3 | 12
O=C(/C=C/Nc1ccccc1Oc1ccccc1)c1ccco1 | 23 | 43* | 29 | -25 | 1 | 16
Cc1ccc(-n2ncc3c(NCc4cccnc4)ncnc32)cc1C | 24 | 43* | 11 | -170 | 2 | -10
Cc1nn(C)c(C)c1/C=C(/C(=O)C(C)(C)C)n1cncn1 | 7 | 17 | 13 | 15 | 3 | /
COc1cccc(/C=N/NC(=S)NC2CC3CC2C2C=CCC32)c1O (stereo unspecified) | 14 | 5 | 12 | 32 | 18 | /
CCOC(=O)c1csc(N/N=C2\CCCc3ccccc32)n1 | 26 | 48* | 42 | 12 | 1 | 21
COc1ccc(-n2c(SCC(=O)O)nc3sc4c(c3c2=O)CCCC4)cc1 | 1 | 4 | 8 | 12 | 0 | /
COCCSc1nnc(NC(=O)c2ccc([N+](=O)[O-])cc2)s1 | 12 | -1 | 12 | -19 | -3 | /
Cc1occc1-c1nnc(SCC(=O)Nc2ccccc2N2CCCCC2)n1C | 18 | 47* | 30 | 0 | -2 | 25
SMILES | TIM10 inh | tim10-1 inh | tim23-1 inh | Mdm2-MdmX inh | MPTP inh | tim10-1 confirm
COc1ccc(CC(=O)O/N=C(\N)Cc2ccc([N+](=O)[O-])cc2)cc1 | 28 | 43* | 29 | 18 | 1 | 63*
O=C(Nc1nc(-c2cc(F)ccc2F)cs1)C1=COCCO1 | 27 | 46* | 32 | 10 | 0 | 30
COc1ccc(CN(C)C(=O)[C@H]2O[C@@H](n3ccc(N)nc3=O)[C@H](O)[C@@H]2O)cc1OC | / | / | / | / | -3 | /
COCCn1c(=NC(=O)c2cc(-c3cccs3)nc3ccccc23)sc2cc(S(N)(=O)=O)ccc21 | 15 | 40 | 24 | 41 | -2 | 30*
CC(=O)NC(=S)Nc1ccccc1N1CCCCC1 | 26 | 43* | 25 | 25 | 0 | 18
COc1ccc(S(=O)(=O)N2CCC[C@H]2C(=O)N2CCC[C@H]2C(=O)N(C)Cc2ccccc2)cc1C | / | / | / | / | -2 | /
C[C@H]1COc2cc(N3CCC[C@H]3CO)ccc2S(=O)(=O)N1 | / | / | / | / | -1 | /
O=C(CNC(=O)c1cccs1)OCC(=O)c1ccc2ccccc2c1 | 38 | 40* | 25 | 4 | 0 | 15
CC(=O)/C(=N\Nc1ccccc1)Sc1cccc2cccnc12 | 13 | 15 | 27 | -10 | 0 | /
COCCNC(=S)N/N=C(\C)c1ccc(O)cc1 | 0 | 7 | 13 | -4 | 0 | /
O=C(Nc1ccc(Cc2ccc(NC(=O)Nc3cccnc3)cc2)cc1)Nc1cccnc1 | / | / | / | / | -1 | /
Cc1ccc2c(CN3CCN(S(=O)(=O)/C=C/c4ccccc4)CC3)cc(=O)oc2c1 | 36 | 40* | 47 | 12 | 2 | 36*
S=c1[nH]nc(-c2ccco2)n1/N=C/c1cccc(Cl)c1Cl | 32 | 41* | 36 | -13 | 6 | 33*
CCCN(CCC)C(=O)c1cc(-c2ccc3c(c2)OCO3)nc2ccccc12 | 24 | 45* | 42 | -4 | 0 | 11
CCC(C)(C)n1nnnc1C(c1ccc(C)cc1)N1CCC(C)CC1 (stereo unspecified) | 38 | 41* | 45 | 10 | -1 | 36*
CCOC(=O)C1(C)CCCN(C(=O)c2cccc(C#N)c2)C1 (stereo unspecified) | / | / | / | / | 2 | /
COc1ccc(-c2nnc(COc3ccc4ccccc4c3)o2)cc1OC | 6 | 43* | -3 | 8 | 8 | 12
O=C(COn1nnc2ccc(Cl)cc21)NC12CC3CC(CC(C3)C1)C2 | 37 | 40* | 48 | -2 | 2 | 32*
COc1cccc(C(=O)N2N=C(c3cccc(OC)c3)CC2(O)C(F)(F)F)c1 (stereo unspecified) | 21 | 40* | 35 | -4 | 4 | -23
CN1OC[C@@H]2CN[C@H](c3ccc(-c4cc5ccccc5o4)cc3)C[C@@H]21 | / | / | / | / | -3 | /
COc1ccc(NC(=O)N(CCC(C)C)C(C)c2ccccn2)c(OC)c1 (stereo unspecified) | -16 | 41* | 48 | 19 | 1 | 20
O=C1NC[C@@H](CCCCN2CCN(Cc3ccccc3)C(=O)C2=O)N(CCC2CCCCC2)C1=O | / | / | / | / | 0 | /
O=C1COc2ccccc2C(c2nc3ccccc3[nH]2)N1C1CC1 (stereo unspecified) | / | / | / | / | 0 | /
